Data as given in PMC7862700, “An all-to-all approach to the identification of sequence-specific readers for epigenetic DNA modifications on cytosine”.

Assays:
Test in all cases: DAPPL (digital affinity profiling via proximity ligation, sequencing); 10 mM Tris-HCl pH 7.5, 50 mM NaCl, 1 mM DTT, 4% glycerol, room temperature, 30 min; GST-TFs on glutathione beads, 16-mer random dsDNA library, 0.1% formaldehyde crosslink after washing; high values mean tight binding
FLI1 = biological target: T1, FLI1 (Homo sapiens, UniProt Q01543 1-452); conditions: protein: recombinant; tags: N-terminal GST; dsDNA, one strand shown
T1 sequence: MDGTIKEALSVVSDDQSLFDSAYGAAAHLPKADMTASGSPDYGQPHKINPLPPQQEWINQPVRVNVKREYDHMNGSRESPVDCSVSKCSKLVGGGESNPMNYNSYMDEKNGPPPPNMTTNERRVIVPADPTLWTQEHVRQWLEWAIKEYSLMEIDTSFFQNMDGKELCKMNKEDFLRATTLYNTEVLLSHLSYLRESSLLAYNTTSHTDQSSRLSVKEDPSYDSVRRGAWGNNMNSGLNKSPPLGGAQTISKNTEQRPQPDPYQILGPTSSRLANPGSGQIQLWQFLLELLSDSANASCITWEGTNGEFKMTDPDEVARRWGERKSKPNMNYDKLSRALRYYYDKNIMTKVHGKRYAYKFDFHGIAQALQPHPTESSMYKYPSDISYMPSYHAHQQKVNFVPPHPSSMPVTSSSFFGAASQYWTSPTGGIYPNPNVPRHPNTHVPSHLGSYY
Method in brief: (§1)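 A tag-only sample was pooled with DNA-barcoded human transcription factors that had been expressed in yeast as GST fusions and captured on glutathione beads. The pools were incubated for 30 min at room temperature with 200 nmole of a random double-stranded 16-mer DNA library in Tris/NaCl/DTT/glycerol buffer, then washed, crosslinked with 0.1% formaldehyde, proximity-ligated (BsaI/T4 ligase, 1 h, 37 °C), PCR-amplified and sequenced on an Illumina NextSeq500. Binding signal is each hexamer's read frequency for a factor divided by its frequency for the tag-only sample.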

ELK1 = biological target: T2, ELK1 (Homo sapiens, UniProt P19419 1-428); conditions: protein: recombinant; tags: N-terminal GST; dsDNA, one strand shown
T2 sequence: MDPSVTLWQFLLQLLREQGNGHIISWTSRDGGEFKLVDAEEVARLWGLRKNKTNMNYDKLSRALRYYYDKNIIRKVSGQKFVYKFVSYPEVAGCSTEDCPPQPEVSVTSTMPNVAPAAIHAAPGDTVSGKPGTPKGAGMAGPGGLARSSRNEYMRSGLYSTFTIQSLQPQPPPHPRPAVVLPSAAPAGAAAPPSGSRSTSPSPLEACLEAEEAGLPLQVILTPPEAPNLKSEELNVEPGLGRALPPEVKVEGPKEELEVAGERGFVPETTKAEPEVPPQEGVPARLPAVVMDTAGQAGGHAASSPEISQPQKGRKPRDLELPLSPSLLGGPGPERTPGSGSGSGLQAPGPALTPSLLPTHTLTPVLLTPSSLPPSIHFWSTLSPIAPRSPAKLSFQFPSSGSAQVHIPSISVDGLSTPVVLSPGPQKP
Method in brief: as §1

GABPA = biological target: T3, GABPA (Homo sapiens, UniProt Q06546 1-454); conditions: protein: recombinant; tags: N-terminal GST; dsDNA, one strand shown
T3 sequence: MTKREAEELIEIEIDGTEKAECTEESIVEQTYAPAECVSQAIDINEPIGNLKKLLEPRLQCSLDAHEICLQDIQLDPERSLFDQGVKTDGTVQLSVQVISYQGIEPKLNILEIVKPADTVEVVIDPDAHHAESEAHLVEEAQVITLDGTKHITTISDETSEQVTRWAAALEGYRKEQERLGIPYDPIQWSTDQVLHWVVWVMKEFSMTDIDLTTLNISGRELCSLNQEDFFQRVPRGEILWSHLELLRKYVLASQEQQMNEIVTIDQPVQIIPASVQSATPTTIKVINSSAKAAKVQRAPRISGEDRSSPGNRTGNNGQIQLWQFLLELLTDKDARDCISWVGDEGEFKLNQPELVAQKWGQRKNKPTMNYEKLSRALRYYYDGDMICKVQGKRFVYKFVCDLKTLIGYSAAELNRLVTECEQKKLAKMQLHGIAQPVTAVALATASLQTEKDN
Method in brief: as §1

ERG = biological target: T4, ERG (Homo sapiens, UniProt P11308 1-479); conditions: protein: recombinant; tags: N-terminal GST; dsDNA, one strand shown
T4 sequence: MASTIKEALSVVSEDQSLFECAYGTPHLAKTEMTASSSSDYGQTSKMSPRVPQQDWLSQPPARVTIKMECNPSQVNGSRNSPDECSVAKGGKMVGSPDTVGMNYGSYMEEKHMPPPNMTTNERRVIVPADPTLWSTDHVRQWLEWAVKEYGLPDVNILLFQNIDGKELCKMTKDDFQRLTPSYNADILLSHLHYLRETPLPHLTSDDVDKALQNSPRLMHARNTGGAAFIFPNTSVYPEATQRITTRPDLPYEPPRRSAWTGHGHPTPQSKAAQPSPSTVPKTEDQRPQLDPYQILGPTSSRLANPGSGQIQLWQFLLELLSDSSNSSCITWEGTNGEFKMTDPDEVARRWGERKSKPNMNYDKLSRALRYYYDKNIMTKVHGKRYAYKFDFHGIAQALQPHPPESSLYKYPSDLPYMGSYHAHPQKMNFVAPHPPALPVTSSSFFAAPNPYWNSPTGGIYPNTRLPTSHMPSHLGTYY
Method in brief: as §1

ELF1 = ELF1 (Homo sapiens, UniProt P32519 1-619); conditions: protein: recombinant; tags: N-terminal GST; dsDNA, one strand shown
Method in brief: as §1

EHF = biological target: T5, EHF (Homo sapiens, UniProt Q9NZC4 1-300); conditions: protein: recombinant; tags: N-terminal GST; dsDNA, one strand shown
T5 sequence: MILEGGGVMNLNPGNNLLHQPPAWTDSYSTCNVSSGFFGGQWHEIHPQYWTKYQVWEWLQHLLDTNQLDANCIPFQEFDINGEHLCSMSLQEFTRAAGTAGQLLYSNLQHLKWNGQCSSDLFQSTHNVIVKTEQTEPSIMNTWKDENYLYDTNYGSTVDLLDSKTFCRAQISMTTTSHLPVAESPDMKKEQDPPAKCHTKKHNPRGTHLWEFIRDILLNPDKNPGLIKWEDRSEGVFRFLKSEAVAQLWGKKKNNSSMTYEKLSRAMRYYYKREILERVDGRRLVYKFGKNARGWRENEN
Method in brief: as §1

SPI1 = SPI1 (Homo sapiens, UniProt P17947 1-270); conditions: protein: recombinant; tags: N-terminal GST; dsDNA, one strand shown
Method in brief: as §1

SPIB = SPIB (Homo sapiens, UniProt Q01892 1-262); conditions: protein: recombinant; tags: N-terminal GST; dsDNA, one strand shown
Method in brief: as §1

ELK3 = biological target: T6, ELK3 (Homo sapiens, UniProt P41970 1-407); conditions: protein: recombinant; tags: N-terminal GST; dsDNA, one strand shown
T6 sequence: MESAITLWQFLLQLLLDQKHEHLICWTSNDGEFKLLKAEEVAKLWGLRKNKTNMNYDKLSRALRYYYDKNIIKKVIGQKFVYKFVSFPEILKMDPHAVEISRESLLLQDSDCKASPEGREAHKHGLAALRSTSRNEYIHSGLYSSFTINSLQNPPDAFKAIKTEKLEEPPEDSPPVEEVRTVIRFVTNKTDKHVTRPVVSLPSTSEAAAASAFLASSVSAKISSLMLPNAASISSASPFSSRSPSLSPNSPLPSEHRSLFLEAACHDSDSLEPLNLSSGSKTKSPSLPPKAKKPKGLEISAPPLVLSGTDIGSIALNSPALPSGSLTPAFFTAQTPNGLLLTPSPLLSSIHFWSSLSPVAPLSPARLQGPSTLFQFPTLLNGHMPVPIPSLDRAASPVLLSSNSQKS
Method in brief: as §1

FEV = biological target: T7, FEV (Homo sapiens, UniProt Q99581 1-238); conditions: protein: recombinant; tags: N-terminal GST; dsDNA, one strand shown
T7 sequence: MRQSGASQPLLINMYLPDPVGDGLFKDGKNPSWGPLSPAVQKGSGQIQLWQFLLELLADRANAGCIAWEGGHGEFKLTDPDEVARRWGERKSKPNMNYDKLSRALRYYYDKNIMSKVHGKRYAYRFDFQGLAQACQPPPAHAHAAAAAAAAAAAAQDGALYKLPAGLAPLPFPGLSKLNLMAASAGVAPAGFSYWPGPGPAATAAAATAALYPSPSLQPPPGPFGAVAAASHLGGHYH
Method in brief: as §1

ETV5 = ETV5 (Homo sapiens, UniProt P41161 1-510); conditions: protein: recombinant; tags: N-terminal GST; dsDNA, one strand shown
Method in brief: as §1

HSF1 = HSF1 (Homo sapiens, UniProt Q00613 1-529); conditions: protein: recombinant; tags: N-terminal GST; chain copies: 3; dsDNA, one strand shown
Method in brief: as §1

SPIC = biological target: T8, SPIC (Homo sapiens, UniProt Q8N5J4 1-248); conditions: protein: recombinant; tags: N-terminal GST; dsDNA, one strand shown
T8 sequence: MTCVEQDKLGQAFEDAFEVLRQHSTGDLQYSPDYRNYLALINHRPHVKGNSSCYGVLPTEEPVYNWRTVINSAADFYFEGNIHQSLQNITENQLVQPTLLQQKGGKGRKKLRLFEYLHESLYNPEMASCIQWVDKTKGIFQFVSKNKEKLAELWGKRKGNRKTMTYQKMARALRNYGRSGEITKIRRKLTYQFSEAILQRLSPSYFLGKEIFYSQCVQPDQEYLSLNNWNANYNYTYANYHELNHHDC
Method in brief: as §1

ELF4 = ELF4 (Homo sapiens, UniProt Q99607 1-663); conditions: protein: recombinant; tags: N-terminal GST; dsDNA, one strand shown
Method in brief: as §1

ELK4 = biological target: T9, ELK4 (Homo sapiens, UniProt P28324-2 1-405); conditions: protein: recombinant; tags: N-terminal GST; dsDNA, one strand shown
T9 sequence: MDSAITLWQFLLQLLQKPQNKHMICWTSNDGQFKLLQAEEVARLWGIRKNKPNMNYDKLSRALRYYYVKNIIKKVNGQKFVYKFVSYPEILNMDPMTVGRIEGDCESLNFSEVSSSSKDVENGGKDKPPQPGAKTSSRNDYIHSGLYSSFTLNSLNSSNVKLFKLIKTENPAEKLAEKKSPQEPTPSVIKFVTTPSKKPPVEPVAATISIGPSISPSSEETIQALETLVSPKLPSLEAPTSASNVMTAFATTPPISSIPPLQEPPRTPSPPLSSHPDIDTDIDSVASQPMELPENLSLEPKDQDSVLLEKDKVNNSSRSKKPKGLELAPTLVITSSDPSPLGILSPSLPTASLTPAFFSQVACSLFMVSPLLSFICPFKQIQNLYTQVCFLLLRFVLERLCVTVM
Method in brief: as §1

ETV2 = biological target: T10, ETV2 (Homo sapiens, UniProt O00321 1-342); conditions: protein: recombinant; tags: N-terminal GST; dsDNA, one strand shown
T10 sequence: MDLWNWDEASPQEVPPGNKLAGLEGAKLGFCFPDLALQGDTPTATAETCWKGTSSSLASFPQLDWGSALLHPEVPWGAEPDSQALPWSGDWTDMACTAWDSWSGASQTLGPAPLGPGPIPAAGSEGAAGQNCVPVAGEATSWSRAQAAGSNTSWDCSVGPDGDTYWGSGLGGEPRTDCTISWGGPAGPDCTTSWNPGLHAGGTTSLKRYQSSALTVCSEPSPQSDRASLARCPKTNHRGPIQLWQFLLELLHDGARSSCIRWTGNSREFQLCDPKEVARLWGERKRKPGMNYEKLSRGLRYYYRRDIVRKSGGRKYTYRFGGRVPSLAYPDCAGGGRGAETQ
Method in brief: as §1

ELF3 = biological target: T11, ELF3 (Homo sapiens, UniProt P78545 1-371); conditions: protein: recombinant; tags: N-terminal GST; dsDNA, one strand shown
T11 sequence: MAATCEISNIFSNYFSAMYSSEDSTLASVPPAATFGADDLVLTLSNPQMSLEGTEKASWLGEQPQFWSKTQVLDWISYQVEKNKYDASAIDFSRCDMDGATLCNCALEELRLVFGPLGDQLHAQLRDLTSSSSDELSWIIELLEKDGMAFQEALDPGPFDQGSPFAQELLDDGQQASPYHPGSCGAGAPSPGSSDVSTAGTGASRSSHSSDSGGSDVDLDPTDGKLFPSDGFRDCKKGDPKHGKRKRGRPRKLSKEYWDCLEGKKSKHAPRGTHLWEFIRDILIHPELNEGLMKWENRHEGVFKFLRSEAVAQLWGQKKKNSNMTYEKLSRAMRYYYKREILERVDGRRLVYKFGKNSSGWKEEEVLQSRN
Method in brief: as §1

CRX = CRX (Homo sapiens, UniProt O43186 1-299); conditions: protein: recombinant; tags: N-terminal GST; dsDNA, one strand shown
Method in brief: as §1

ETV1 = ETV1 (Homo sapiens, UniProt P50549 1-477); conditions: protein: recombinant; tags: N-terminal GST; dsDNA, one strand shown
Method in brief: as §1

HSF1, sequence (Q00613 whole entry): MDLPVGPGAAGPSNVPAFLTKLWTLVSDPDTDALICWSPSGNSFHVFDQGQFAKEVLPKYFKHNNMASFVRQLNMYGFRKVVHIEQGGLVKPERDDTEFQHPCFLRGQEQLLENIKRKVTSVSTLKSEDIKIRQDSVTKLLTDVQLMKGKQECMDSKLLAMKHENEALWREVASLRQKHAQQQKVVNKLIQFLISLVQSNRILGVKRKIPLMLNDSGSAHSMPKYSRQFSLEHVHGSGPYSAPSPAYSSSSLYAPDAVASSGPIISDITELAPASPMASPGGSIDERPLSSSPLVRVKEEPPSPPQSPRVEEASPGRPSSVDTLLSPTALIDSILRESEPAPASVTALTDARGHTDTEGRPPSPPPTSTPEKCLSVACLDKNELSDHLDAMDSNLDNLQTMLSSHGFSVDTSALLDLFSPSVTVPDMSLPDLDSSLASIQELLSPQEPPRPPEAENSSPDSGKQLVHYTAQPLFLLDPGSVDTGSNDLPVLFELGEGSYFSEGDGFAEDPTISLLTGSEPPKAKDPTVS
ELF4, sequence (Q99607 whole entry): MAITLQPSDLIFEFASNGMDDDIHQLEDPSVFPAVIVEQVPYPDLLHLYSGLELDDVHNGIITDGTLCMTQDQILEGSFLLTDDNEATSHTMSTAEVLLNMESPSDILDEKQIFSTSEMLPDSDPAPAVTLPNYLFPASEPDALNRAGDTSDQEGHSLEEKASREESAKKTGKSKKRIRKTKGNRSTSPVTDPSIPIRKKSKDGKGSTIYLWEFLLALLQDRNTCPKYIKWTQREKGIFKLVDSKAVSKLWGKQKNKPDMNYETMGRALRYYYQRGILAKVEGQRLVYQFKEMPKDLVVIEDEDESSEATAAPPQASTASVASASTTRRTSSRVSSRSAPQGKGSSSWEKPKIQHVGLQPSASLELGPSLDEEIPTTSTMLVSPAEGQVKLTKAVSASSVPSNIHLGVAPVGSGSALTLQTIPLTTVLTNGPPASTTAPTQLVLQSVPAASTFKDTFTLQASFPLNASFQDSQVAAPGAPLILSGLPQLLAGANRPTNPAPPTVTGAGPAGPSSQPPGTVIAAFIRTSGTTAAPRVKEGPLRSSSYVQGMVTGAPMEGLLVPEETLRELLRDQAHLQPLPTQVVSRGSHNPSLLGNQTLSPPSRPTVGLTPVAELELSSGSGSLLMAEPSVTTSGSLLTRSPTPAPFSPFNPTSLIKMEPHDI
SPIB, sequence (Q01892 whole entry): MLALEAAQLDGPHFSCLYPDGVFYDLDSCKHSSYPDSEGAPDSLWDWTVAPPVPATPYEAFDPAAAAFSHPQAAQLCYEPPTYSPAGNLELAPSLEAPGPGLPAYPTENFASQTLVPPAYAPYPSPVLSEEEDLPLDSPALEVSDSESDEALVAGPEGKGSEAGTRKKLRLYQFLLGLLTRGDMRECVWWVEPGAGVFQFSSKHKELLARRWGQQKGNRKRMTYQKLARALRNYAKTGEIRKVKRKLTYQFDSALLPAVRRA
ETV1, sequence (P50549 whole entry): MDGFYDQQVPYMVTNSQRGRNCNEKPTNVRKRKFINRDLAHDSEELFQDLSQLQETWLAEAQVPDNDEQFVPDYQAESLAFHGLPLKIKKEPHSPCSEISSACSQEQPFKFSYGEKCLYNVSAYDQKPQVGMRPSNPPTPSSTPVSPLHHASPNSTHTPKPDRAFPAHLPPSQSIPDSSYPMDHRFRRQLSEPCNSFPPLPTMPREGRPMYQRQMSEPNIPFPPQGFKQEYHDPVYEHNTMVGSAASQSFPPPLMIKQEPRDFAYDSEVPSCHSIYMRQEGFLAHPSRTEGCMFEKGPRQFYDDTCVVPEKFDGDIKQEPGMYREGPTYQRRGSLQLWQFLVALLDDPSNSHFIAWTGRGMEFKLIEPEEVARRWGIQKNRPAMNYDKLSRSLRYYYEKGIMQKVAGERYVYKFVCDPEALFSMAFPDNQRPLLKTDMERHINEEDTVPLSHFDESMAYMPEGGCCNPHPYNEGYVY
ETV5, sequence (P41161 whole entry): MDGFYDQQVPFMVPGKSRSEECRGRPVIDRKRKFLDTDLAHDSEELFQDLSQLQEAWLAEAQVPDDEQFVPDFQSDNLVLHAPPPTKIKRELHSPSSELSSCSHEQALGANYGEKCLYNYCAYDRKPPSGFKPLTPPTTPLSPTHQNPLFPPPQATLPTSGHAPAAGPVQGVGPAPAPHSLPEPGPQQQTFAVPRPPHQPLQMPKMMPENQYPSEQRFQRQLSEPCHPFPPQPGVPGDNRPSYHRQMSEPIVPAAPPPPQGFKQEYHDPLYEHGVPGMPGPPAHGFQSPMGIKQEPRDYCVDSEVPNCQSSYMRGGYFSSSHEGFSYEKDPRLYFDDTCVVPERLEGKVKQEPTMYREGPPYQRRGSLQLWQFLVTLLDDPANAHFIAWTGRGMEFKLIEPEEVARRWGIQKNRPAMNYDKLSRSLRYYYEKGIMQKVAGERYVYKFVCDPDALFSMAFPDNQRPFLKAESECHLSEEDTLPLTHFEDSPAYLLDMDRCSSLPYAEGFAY
ELF1, sequence (P32519 whole entry): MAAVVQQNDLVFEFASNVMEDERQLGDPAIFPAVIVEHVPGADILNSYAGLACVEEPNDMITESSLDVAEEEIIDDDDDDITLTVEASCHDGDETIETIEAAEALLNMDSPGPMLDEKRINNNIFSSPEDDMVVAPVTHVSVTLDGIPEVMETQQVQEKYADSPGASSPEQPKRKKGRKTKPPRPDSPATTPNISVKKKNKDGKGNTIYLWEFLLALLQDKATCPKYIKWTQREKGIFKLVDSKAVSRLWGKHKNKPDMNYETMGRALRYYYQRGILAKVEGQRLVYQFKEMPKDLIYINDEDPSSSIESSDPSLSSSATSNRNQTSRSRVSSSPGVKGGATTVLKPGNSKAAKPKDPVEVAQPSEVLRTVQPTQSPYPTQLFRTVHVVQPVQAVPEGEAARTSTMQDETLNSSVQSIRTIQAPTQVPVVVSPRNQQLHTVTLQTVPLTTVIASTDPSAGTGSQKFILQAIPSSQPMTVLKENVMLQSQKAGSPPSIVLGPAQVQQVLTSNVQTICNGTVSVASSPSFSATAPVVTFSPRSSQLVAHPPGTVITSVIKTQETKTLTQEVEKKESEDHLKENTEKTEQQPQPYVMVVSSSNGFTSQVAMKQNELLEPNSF
CRX, sequence (O43186 whole entry): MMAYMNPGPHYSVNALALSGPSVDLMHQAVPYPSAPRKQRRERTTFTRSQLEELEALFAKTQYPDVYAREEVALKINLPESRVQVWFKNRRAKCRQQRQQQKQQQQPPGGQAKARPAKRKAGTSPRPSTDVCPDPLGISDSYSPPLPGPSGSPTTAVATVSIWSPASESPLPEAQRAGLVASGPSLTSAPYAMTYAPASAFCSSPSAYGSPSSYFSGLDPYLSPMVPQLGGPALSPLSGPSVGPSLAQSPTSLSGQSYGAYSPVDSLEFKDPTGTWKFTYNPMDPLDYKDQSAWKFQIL

AAACCT was tested, and the binding signal (FLI1) was 1.15 fold enrichment (6-mer frequency, TF over GST control), the binding signal (ELK1) was 1.01 fold enrichment (6-mer frequency, TF over GST control) and the binding signal (GABPA) was 1.17 fold enrichment (6-mer frequency, TF over GST control). The binding signal (ERG) was 1.12 fold enrichment (6-mer frequency, TF over GST control), the binding signal (ELF1) was 1.19 fold enrichment (6-mer frequency, TF over GST control) and the binding signal (EHF) was 1.16 fold enrichment (6-mer frequency, TF over GST control). For the same sequence, the binding signal (SPI1) was 1.18 fold enrichment (6-mer frequency, TF over GST control), the binding signal (SPIB) was 1.11 fold enrichment (6-mer frequency, TF over GST control) and the binding signal (ELK3) was 1.15 fold enrichment (6-mer frequency, TF over GST control). For the same sequence, the binding signal (FEV) was 1.08 fold enrichment (6-mer frequency, TF over GST control), the binding signal (ETV5) was 1.13 fold enrichment (6-mer frequency, TF over GST control) and the binding signal (HSF1) was 1.15 fold enrichment (6-mer frequency, TF over GST control). The binding signal (SPIC) was 1.09 fold enrichment (6-mer frequency, TF over GST control), the binding signal (ELF4) was 1.16 fold enrichment (6-mer frequency, TF over GST control) and the binding signal (ELK4) was 1.2 fold enrichment (6-mer frequency, TF over GST control). The binding signal (ETV2) was 1.19 fold enrichment (6-mer frequency, TF over GST control), the binding signal (ELF3) was 1.19 fold enrichment (6-mer frequency, TF over GST control) and the binding signal (CRX) was 1.24 fold enrichment (6-mer frequency, TF over GST control). For the same sequence, the binding signal (ETV1) was 1.15 fold enrichment (6-mer frequency, TF over GST control).
